Data published in PubChem BioAssay (Tox21).
Where “and” joins values, the source holds several entries; their conditions need not be identical. Equal entries are not always repeated. Records with an inconclusive call do not appear. Calls of active or inactive are those of the source. Unless noted, the call rests on the fitted dose curve; in most records, active means well fitted curve in the direction sought with a large enough effect in the repeat runs; inconclusive means weak or mixed curves; inactive means no such curve, though single readings can be large; an effect the other way counts as inactive or inconclusive.

Experiments:
[1] = qHTS assay to identify aromatase inhibitors - cell viability counter screen (AID 743084);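 further: cells stimulated with testosterone during compound exposure; nearly all actives have a fitted effect of over 55% in size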; further: potency means the concentration at half of the fitted maximal effect
[2] = target: Aryl hydrocarbon receptor (Homo sapiens) (UniProt P35869); assay: qHTS assay to identify small molecule that activate the aryl hydrocarbon receptor (AhR) signaling pathway (AID 743085); further: nearly all actives have a fitted effect of over 15% in size; further: potency means the concentration at half of the fitted maximal effect;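 on activation: HG2L7.5c1 human HepG2 liver cells with stably integrated DRE-driven firefly reporter; series mostly up to about 70 µM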
Outline: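 Cell line HG2L7.5c1 (human hepatoma, 20× DRE-luc). Plated, 5 h 37C, compound/DMSO added, 24 h 37C. CellTiter-Fluor 30 min 37C → fluorescence; then ONE-Glo 30 min RT → luminescence.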

[3] = qHTS assay to identify small molecule that activate the aryl hydrocarbon receptor (AhR) signaling pathway - cell viability counter screen (AID 743086);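 further: HepG2 liver cells carrying the AhR DRE luciferase reporter; series mostly up to about 70 µM; nearly all actives have a fitted effect of over 45% in size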
Outline: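 Cytotoxicity counter screen: CellTiter-Fluor signal (30 min, 37 C) in 4000 HepG2 cells/well carrying the DRE-luciferase reporter, following 24 h compound exposure at 37 C.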

[4] = target: Peroxisome proliferator-activated receptor gamma (Homo sapiens) (UniProt P37231); assay: qHTS assay to identify small molecule agonists of the peroxisome proliferator-activated receptor gamma (PPARg) signaling pathway (AID 743094; active means well fitted activation curve with a large enough effect in the signal ratio in the repeat runs, not every such curve was filed as active; the % refers to the signal ratio)
Outline: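 Following 5 h plating at 37C, PPARg-bla HEK293H cells receive compound or DMSO for 17 h; fluorescence intensity is recorded after LiveBLAzer B/G loading for 1 h at room temperature.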

[5] = target: Peroxisome proliferator-activated receptor gamma (Homo sapiens) (UniProt P37231); assay: qHTS assay to identify small molecule antagonists of the peroxisome proliferator-activated receptor gamma (PPARg) signaling pathway (AID 743191; calls by dose curve; further: nearly all actives have a fitted effect of over 30% in size; further: potency means the concentration at half of the fitted maximal effect; on ratio activity, negative = inhibition: series mostly up to about 63 µM)
Outline: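 Beta-lactamase reporter under UAS control in HEK293H PPARg-bla cells; compound treatment 17 h at 37C. Read-out: fluorescence intensity after 1 h room-temperature incubation with LiveBLAzer B/G FRET substrate.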

[6] = qHTS assay to identify small molecule antagonists of the peroxisome proliferator-activated receptor gamma (PPARg) signaling pathway - cell viability counter screen (AID 743194); further: nearly all actives have a fitted effect of over 55% in size
Outline: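 Viability was measured as CellTiter-Glo luminescence in GeneBLAzer PPARg UAS-bla HEK293H cells. These cells had been exposed 17 h at 37 C to compounds together with rosiglitazone at 50 nM final, with the beta-lactamase readout taken in the same wells.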

[7] = qHTS assay for small molecule agonists of the antioxidant response element (ARE) signaling pathway (AID 743202; active means well fitted activation curve with a large enough effect in the signal ratio in the repeat runs, not every such curve was filed as active; the % refers to the signal ratio; further: potency means the concentration at half of the fitted maximal effect)
Outline: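 An ARE-responsive beta-lactamase gene stably integrated in HepG2 cells serves as reporter. After 5 h plating and 16 h compound incubation at 37 C, fluorescence of the B/G FRET substrate was measured.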

[8] = qHTS assay for small molecule agonists of the antioxidant response element (ARE) signaling pathway - cell viability counter screen (AID 743203; calls by dose curve; further: nearly all actives have a fitted effect of over 55% in size)
Outline: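 Compounds in DMSO were pinned onto ARE-bla HepG2 cells plated 5 hrs earlier at 2,000 cells/well. Sixteen hours later at 37C/5% CO2, CellTiter-Glo was added and luminescence measured after 30 min at room temperature.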

[9] = qHTS assay for small molecule activators of the heat shock response signaling pathway - cell viability counter screen (AID 743209); further: nearly all actives have a fitted effect of over 50% in size
Outline: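 Counter screen for cytotoxicity in HeLa HSE-bla reporter cells. Treatment was 5 h at 37 C; viability was detected by luminescent ATP assay (CellTiter-Glo) in the same wells as the beta-lactamase read.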

[10] = qHTS assay for small molecule activators of the heat shock response signaling pathway (AID 743210; active means well fitted activation curve with a large enough effect in the signal ratio in the repeat runs, with a control signal flat, not every such curve was filed as active; the % refers to the signal ratio;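 further: HeLa cells with beta-lactamase reporter driven by heat shock elements; series mostly up to about 63 µM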)
Outline: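 In HSE-bla HeLa cells, 5 h compound incubation (37 C) precedes addition of LiveBLAzer B/G substrate; after 2.5 h at room temperature, fluorescence intensity indicates reporter induction.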

[11] = qHTS assay to identify small molecule agonists of the peroxisome proliferator-activated receptor delta (PPARd) signaling pathway - cell viability counter screen (AID 743211); further: nearly all actives have a fitted effect of over 55% in size; further: potency means the concentration at half of the fitted maximal effect
Outline: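 HEK293H PPARd-bla, 3000 cells/well; 5 h preincubation 37C/5% CO2; cpd in DMSO, 17 h 37C; B/G FRET substrate 2 h RT; CellTiter-Glo 30 min RT, luminescence.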

[12] = qHTS assay to identify small molecule antagonists of the peroxisome proliferator-activated receptor delta (PPARd) signaling pathway - cell viability counter screen (AID 743213); further: nearly all actives have a fitted effect of over 50% in size
Outline: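 Viability counter-screen, qHTS format: PPARd-bla HEK293H, L165041 300 nM final, 17 h compound exposure at 37 C, CellTiter-Glo luminescence after 30 min RT.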

[13] = qHTS assay to identify small molecule agonists of the farnesoid-X-receptor (FXR) signaling pathway - cell viability counter screen (AID 743218); further: nearly all actives have a fitted effect of over 45% in size
Outline: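 After 16 h at 37 C with test compounds, FXR-bla HEK 293T cells were given LiveBLAzer B/G substrate for 2 h at RT and then CellTiter-Glo; luminescence was taken after 30 min.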

[14] = qHTS assay to identify small molecule antagonists of the farnesoid-X-receptor (FXR) signaling pathway - cell viability counter screen (AID 743221; active means well fitted cell-killing curve with a large enough effect in the repeat runs, not every such curve was filed as active; further: nearly all actives have a fitted effect of over 50% in size)
Outline: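 Luminescence from CellTiter-Glo measures cytotoxicity in GeneBLAzer FXR-UAS-bla HEK 293T cells. Cells were exposed to compounds with 50 uM chenodeoxycholic acid (final) for 16 h at 37 C, in wells also used for the reporter readout.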

[15] = target: Vitamin D3 receptor (Homo sapiens) (UniProt P11473); assay: qHTS assay to identify small molecule agonists of the vitamin D receptor (VDR) signaling pathway (AID 743222; calls by dose curve)
Outline: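 VDR-bla cells were seeded, left 4 h, treated with compounds in DMSO for 16 h, incubated 2 h at RT with B/G FRET substrate, and read for fluorescence.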

[16] = target: Vitamin D3 receptor (Homo sapiens) (UniProt P11473); assay: qHTS assay to identify small molecule antagonists of the vitamin D receptor (VDR) signaling pathway (AID 743223; active means well fitted inhibition curve with a large enough effect in the signal ratio in the repeat runs, not every such curve was filed as active; the % refers to the signal ratio)
Outline: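 Antagonist mode uses 1alpha,25-dihydroxyvitamin D3 at 3 nM final as stimulus. VDR-bla cells receive compounds in DMSO, incubate 16 h at 37C, then a beta-lactamase FRET substrate for 2 h at room temperature before fluorescence measurement.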

[17] = target: Peroxisome proliferator-activated receptor delta (Homo sapiens) (UniProt Q03181); assay: qHTS assay to identify small molecule agonists of the peroxisome proliferator-activated receptor delta (PPARd) signaling pathway (AID 743212; calls by dose curve)
Outline: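 HEK293H UAS-bla reporter cells, human PPARd system; compounds delivered in DMSO after 5 h plating, then at 37 C. Beta-lactamase FRET read, 2 h RT substrate step.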

[18] = target: Peroxisome proliferator-activated receptor delta (Homo sapiens) (UniProt Q03181); assay: qHTS assay to identify small molecule antagonists of the peroxisome proliferator-activated receptor delta (PPARd) signaling pathway (AID 743215; active means well fitted inhibition curve with a large enough effect in the signal ratio in the repeat runs, not every such curve was filed as active; the % refers to the signal ratio;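 further: cells stimulated with agonist L165041 at 300 nM final during compound exposure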; further: potency means the concentration at half of the fitted maximal effect; on ratio activity, negative = inhibition: series mostly up to about 62 µM)
Outline: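 With L165041 present at 300 nM final, compounds were incubated 17 h at 37 C on PPARd UAS-bla HEK293H cells. A FRET-based beta-lactamase substrate was then applied for 2 h at room temperature and fluorescence intensity recorded.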

[19] = target: Bile acid receptor (Homo sapiens) (UniProt Q96RI1); assay: qHTS assay to identify small molecule antagonists of the farnesoid-X-receptor (FXR) signaling pathway (AID 743217; active means well fitted inhibition curve with a large enough effect in the signal ratio in the repeat runs, not every such curve was filed as active; the % refers to the signal ratio)
Outline: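 In this cell-based antagonist screen, inhibition of CDCA-driven (50 uM final) UAS-beta-lactamase expression in HEK 293T cells was measured by FRET fluorescence following 16 h compound exposure at 37 °C.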

[20] = target: Bile acid receptor (Homo sapiens) (UniProt Q96RI1); assay: qHTS assay to identify small molecule agonists of the farnesoid-X-receptor (FXR) signaling pathway (AID 743220; active means well fitted activation curve with a large enough effect in the signal ratio in the repeat runs, not every such curve was filed as active; the % refers to the signal ratio)
Outline: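 Beta-lactamase reporter under UAS control in GeneBLAzer FXR HEK 293T cells (5000/well) measured with LiveBLAzer FRET substrate after 2 h at room temperature. Compound exposure lasted 16 h at 37C.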
On the % scale 0 is the no-effect control and ±100 the full control effect.

Aryl hydrocarbon receptor (Homo sapiens), sequence (P35869 whole entry, looked up): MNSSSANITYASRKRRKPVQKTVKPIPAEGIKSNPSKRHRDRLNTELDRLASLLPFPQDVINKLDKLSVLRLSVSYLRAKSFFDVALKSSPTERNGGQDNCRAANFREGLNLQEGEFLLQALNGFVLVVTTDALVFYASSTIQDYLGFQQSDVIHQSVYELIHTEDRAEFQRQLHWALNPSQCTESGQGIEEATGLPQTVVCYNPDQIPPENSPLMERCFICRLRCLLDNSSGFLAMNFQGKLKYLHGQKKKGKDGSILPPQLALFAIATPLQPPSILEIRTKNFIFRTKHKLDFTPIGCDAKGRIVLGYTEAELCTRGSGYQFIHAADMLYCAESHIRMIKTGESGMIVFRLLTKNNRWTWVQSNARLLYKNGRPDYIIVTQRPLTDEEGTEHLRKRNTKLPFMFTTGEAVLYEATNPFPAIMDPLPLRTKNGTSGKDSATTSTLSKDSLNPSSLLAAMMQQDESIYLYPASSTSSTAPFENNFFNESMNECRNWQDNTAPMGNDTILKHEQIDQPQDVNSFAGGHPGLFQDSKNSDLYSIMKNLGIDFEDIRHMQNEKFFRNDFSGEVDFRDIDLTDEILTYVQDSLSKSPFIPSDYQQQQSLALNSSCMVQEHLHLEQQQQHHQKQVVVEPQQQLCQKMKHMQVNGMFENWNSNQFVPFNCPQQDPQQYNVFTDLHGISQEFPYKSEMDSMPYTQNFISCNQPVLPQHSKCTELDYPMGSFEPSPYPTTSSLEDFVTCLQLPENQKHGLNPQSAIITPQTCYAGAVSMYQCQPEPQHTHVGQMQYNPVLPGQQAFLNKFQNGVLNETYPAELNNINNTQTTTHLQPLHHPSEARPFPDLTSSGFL
Bile acid receptor (Homo sapiens), sequence (Q96RI1 whole entry, looked up): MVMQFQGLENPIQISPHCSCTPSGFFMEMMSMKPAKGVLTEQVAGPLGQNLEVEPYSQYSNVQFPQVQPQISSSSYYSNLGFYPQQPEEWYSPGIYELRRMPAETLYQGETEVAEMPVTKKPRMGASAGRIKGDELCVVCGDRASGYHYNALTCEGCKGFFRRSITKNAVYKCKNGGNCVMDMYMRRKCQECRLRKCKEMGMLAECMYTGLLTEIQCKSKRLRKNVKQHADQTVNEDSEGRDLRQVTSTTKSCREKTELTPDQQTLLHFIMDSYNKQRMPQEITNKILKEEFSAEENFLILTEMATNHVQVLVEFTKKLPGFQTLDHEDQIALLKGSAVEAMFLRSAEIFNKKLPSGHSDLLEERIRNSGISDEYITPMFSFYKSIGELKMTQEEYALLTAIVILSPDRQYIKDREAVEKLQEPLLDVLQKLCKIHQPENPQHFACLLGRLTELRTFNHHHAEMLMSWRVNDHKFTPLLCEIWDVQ
Peroxisome proliferator-activated receptor gamma (Homo sapiens), sequence (P37231 whole entry, looked up): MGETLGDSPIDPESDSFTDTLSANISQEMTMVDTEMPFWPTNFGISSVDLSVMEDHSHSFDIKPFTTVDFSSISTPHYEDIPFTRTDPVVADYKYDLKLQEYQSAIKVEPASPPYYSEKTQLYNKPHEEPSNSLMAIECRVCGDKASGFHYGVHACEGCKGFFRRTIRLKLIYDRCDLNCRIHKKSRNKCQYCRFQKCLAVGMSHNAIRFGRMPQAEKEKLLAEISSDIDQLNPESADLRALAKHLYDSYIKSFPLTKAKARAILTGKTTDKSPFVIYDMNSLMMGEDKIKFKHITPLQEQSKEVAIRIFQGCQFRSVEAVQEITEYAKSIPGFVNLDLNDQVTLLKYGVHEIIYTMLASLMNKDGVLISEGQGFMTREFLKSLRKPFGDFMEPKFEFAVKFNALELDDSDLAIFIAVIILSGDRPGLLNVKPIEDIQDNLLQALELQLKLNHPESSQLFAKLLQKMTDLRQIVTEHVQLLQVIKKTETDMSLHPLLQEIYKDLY
Vitamin D3 receptor (Homo sapiens), sequence (P11473 whole entry, looked up): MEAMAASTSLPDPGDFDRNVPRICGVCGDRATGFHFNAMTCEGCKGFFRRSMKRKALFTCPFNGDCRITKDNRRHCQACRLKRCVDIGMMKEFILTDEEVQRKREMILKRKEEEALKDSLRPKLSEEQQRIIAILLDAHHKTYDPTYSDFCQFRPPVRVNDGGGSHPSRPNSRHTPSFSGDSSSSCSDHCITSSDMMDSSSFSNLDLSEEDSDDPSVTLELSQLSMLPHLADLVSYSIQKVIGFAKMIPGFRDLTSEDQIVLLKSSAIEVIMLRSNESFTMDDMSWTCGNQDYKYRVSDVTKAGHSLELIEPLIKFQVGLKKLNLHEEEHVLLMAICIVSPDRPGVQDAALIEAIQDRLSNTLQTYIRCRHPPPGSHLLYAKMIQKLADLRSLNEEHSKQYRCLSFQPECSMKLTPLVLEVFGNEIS
Peroxisome proliferator-activated receptor delta (Homo sapiens), sequence (Q03181 whole entry, looked up): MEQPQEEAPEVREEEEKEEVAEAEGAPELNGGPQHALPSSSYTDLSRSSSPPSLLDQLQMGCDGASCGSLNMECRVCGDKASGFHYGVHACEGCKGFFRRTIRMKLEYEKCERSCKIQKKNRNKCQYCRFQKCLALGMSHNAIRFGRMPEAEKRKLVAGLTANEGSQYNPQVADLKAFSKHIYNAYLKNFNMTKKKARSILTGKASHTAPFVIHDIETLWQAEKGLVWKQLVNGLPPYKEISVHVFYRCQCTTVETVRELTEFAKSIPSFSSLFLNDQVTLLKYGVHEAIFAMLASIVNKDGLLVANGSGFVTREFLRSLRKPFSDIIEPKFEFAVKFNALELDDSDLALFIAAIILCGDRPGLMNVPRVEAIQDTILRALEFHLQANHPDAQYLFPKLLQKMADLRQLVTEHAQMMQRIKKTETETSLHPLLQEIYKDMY

CCN1CCC[C@H]1CNC(=O)c1cc(S(N)(=O)=O)ccc1OC
inactive: Potency [1] | Potency [2] | Potency [3] | outcome [4] | Potency [5] | outcome [6] | Potency [7] | Potency [8] | outcome [9] | outcome [10] | Potency [11] | Potency [12] | Potency [13] | Potency [14] | outcome [15] | outcome [16]

CC/C=C\CCOC(C)=O
inactive: Potency [1] | Potency [2] | Potency [3] | outcome [4] | Potency [5] | outcome [6] | Potency [7] | Potency [8] | outcome [9] | outcome [10] | Potency [11] | outcome [17] | Potency [12] | Potency [18] | outcome [19] | Potency [13] | outcome [20] | Potency [14] | outcome [15] | outcome [16]

CC(C)(CC(=O)O)C(=O)O
inactive: Potency [1] | Potency [2] | Potency [3] | outcome [4] | Potency [5] | outcome [6] | Potency [7] | outcome [10] | Potency [11] | outcome [17] | Potency [12] | Potency [18] | Potency [13] | Potency [14] | outcome [15] | outcome [16]

CCOc1ccc(C(=O)OCCN(CC)CC)cc1
inactive: Potency [1] | Potency [2] | Potency [3] | outcome [4] | Potency [5] | outcome [6] | Potency [7] | outcome [9] | Potency [12] | outcome [19] | outcome [20] | Potency [14] | outcome [15] | outcome [16]

CC(=O)Nc1ccc(S(N)(=O)=O)cc1
inactive: Potency [1] | Potency [2] | Potency [3] | outcome [4] | Potency [5] | outcome [6] | Potency [7] | Potency [8] | outcome [10] | Potency [11] | outcome [17] | outcome [19] | Potency [13] | outcome [20] | Potency [14] | outcome [15]

CCc1ccc(O)c(OC)c1
inactive: Potency [1] | Potency [2] | Potency [3] | outcome [4] | Potency [5] | outcome [6] | Potency [7] | outcome [9] | outcome [10] | Potency [11] | Potency [12] | Potency [18] | outcome [19] | Potency [13] | outcome [20] | Potency [14]

Cc1c(NC(C)C)c(=O)n(-c2ccccc2)n1C
inactive: Potency [1] | Potency [2] | Potency [3] | outcome [4] | Potency [5] | outcome [6] | Potency [7] | Potency [8] | Potency [11] | outcome [17] | Potency [12] | Potency [14] | outcome [15] | outcome [16]

O=c1n(CCO)c(=O)n(CCO)c(=O)n1CCO
inactive: Potency [1] | Potency [2] | Potency [3] | outcome [4] | Potency [5] | outcome [6] | Potency [8] | outcome [9] | outcome [10] | Potency [11] | outcome [17] | Potency [12] | Potency [18] | outcome [19] | Potency [13] | outcome [20] | Potency [14] | outcome [15] | outcome [16]

O=C(O)CN(CCOCCOCCN(CC(=O)O)CC(=O)O)CC(=O)O
inactive: Potency [1] | Potency [2] | Potency [3] | outcome [4] | ratio activity, negative = inhibition [5] -4.72% [at 0.55 µM] | activity change, negative = cytotoxicity [6] 11.4% [at 0.55 µM] | activation [7] 8.1% [at 0.756 µM] | activation [10] 0.198% [at 0.55 µM] | activity change, negative = cytotoxicity [11] 8.22% [at 0.55 µM] | activation [17] -2.28% [at 0.55 µM] | viability change, negative = cytotoxic [12] 5.18% [at 0.575 µM] | viability change, negative = cytotoxic [13] -1.35% [at 0.55 µM] | activation [15] 6.34% [at 0.554 µM] | activity change, negative = inhibition [16] 2.94% [at 0.628 µM]

CC(C)(C)c1ccc(O)c(O)c1
active: Potency [1] 54.5 µM | Potency [2] 70.9 µM and 34.4 µM | Potency [5] 18 µM | Potency [7] 28.2 µM and 24.3 µM | Potency [11] 25.4 µM | Potency [18] 50.7 µM
inactive: Potency [3] | outcome [4] | outcome [6] | outcome [9] | Potency [13] | Potency [14] | outcome [15]

CCn1ccnc1CC1COc2ccccc2O1 (centres undefined)
inactive: Potency [1] | Potency [2] | Potency [3] | outcome [4] | Potency [5] | outcome [6] | Potency [7] | outcome [9] | outcome [10] | Potency [11] | outcome [17] | Potency [18] | outcome [19] | Potency [13] | outcome [20] | Potency [14]

COC(=O)CC(C)=O
inactive: Potency [1] | Potency [2] | Potency [3] | outcome [4] | Potency [5] | outcome [6] | Potency [7] | Potency [8] | outcome [10] | Potency [11] | outcome [17] | Potency [12] | Potency [14]

CC(C(=O)O)c1ccc(CC2CCCC2=O)cc1 (centres undefined)
inactive: Potency [1] | Potency [2] | Potency [3] | outcome [4] | Potency [5] | outcome [6] | Potency [7] | outcome [9] | Potency [11] | outcome [17] | Potency [12] | Potency [13] | outcome [20] | Potency [14] | outcome [15] | outcome [16]

Cn1c(N)c(N=O)c(=O)n(C)c1=O
inactive: Potency [1] | Potency [3] | outcome [4] | Potency [5] | outcome [6] | Potency [7] | Potency [8] | outcome [10] | Potency [11] | outcome [17] | Potency [12] | Potency [13] | Potency [14] | outcome [15] | outcome [16]
active: Potency [2] 25.1 µM

COC(=O)NN
inactive: Potency [1] | Potency [2] | Potency [3] | outcome [4] | Potency [5] | outcome [6] | Potency [7] | outcome [9] | outcome [10] | Potency [11] | outcome [17] | outcome [19] | outcome [20] | Potency [14] | outcome [15] | outcome [16]

N[C@H](C(=O)O)c1ccc(O)cc1
inactive: Potency [1] | Potency [2] | Potency [3] | outcome [4] | Potency [5] | outcome [6] | Potency [7] | Potency [8] | Potency [11] | outcome [17] | Potency [12] | Potency [14] | outcome [15] | outcome [16]

COCCc1ccc(OCC(O)CNC(C)C)cc1 (centres undefined)
inactive: Potency [1] | Potency [2] | Potency [3] | outcome [4] | Potency [5] | outcome [6] | Potency [7] | Potency [8] | Potency [11] | outcome [17] | outcome [19] | outcome [20] | Potency [14] | outcome [15] | outcome [16]
